Nine sequences from patent US20060069055, “Delivery of polynucleotides” (published 2006) can be followed below.

Chain of NF-kB p65/p50 heterodimer (Q04206 whole entry, chain 1 of 2): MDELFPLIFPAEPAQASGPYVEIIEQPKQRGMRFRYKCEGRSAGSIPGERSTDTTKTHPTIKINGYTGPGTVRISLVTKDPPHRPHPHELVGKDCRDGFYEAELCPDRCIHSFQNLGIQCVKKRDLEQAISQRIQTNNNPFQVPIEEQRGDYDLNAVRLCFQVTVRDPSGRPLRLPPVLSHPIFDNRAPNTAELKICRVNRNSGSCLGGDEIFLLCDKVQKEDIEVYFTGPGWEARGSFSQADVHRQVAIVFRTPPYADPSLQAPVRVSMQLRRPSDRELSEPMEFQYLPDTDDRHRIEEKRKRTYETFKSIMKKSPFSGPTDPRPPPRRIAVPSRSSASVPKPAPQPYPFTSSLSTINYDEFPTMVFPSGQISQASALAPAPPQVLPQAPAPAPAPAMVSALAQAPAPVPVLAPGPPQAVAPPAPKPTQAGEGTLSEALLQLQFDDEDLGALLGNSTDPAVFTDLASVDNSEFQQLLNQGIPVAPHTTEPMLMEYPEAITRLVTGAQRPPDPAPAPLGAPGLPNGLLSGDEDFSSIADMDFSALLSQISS
Chain of NF-kB p65/p50 heterodimer (P19838 1-433, chain 2 of 2): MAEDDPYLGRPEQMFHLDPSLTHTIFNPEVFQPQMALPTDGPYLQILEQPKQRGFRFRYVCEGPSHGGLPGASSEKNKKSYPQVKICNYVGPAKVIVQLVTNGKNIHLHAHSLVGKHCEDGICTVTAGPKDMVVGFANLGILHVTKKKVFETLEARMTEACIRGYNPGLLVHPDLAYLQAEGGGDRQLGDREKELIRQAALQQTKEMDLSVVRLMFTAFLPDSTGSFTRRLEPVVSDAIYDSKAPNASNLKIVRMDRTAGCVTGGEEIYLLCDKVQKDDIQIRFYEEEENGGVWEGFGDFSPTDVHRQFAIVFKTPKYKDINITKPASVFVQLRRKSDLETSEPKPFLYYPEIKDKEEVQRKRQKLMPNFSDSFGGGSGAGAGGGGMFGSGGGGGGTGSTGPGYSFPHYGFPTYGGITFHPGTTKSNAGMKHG

The test concerns the target NF-kB p65/p50 heterodimer (Homo sapiens, UniProt Q04206;P19838 Q04206:1-551,P19838:1-433). The test can be described thus: EMSA. The note with it: protein: extract; tags: nuclear extract of LPS-stimulated THP-1 cells; dsDNA, one strand shown. From the text:
The EMSA assay was employed to characterize oligonucleotide decoys for the NF-κB transcription factor. […] Using the above modified oligonucleotides to compete for binding for the above-mentioned NF-κB family members, it was possible to compare the binding affinity of these oligonucleotides against the high affinity radiolabeled probe and each other. This assay has also enabled the design of a decoy which selectively binds particular members of the NF-κB family. By using increasing concentrations of various oligonucleotides, it was observed that, by deleting or changing targeted residues in the binding site, it was possible to specifically decrease the binding of the decoy molecule to p50/p50 homodimers, while retaining the affinity for p65/p50 and cRel/p50 heterodimers.
The NF-κB gel shift assays (EMSA) were performed as follows. A double-stranded oligonucleotide containing a consensus NF-κB binding site (5′ […].GGC 3′) (SEQ ID NO: 26) was end-labeled with γ³²P-ATP using T4 Polynucleotide Kinase (Promega). One microgram of a nuclear extract prepared from LPS stimulated THP-1 cells (human monocyte cell line) was incubated with 35 fmol of radiolabeled probe in the presence or absence of competing unlabeled NF-κB double-stranded oligonucleotides (dsODN) or scrambled dsODN. The incubations were carried out at room temperature for 30 minutes in a 20 μl reaction volume composed of 10 mM Tris-HCl pH 8, 100 mM KCL, 5mM MgC12, 2mM DTT, 10% Glycerol, 0.1% NP-40, 0.025% BSA and 1 μg Poly-dIdC. The reactions were loaded onto a 6% polyacrylamide gel, subjected to electrophoresis and dried. The dried gels were imaged and quantitated using a Typhoon 8600 Phosphorlmager (Amersham) and ImageQuant software. The identity of the NF-κB proteins contained in complexes bound to the radiolabeled oligonucleotide probe were identified by pre-incubating the reactions for 5 minutes with individual antibodies specific for each member of the NF-κB family prior to the addition of the radiolabeled probe.
As to AGTTGAGGATTTCCAGGC, the IC50 was 73 fold molar excess.

As to ATGGACTTTCCGT, the IC50 is 72.5 fold molar excess.

For TCGGACTTTCCTC, the IC50 is 81 fold molar excess.

In turn, TCGGATTTCCTC displayed an IC50 of 74 fold molar excess.

TTGAGGACTTTCCAGGCTC: the IC50 turned out to be 87 fold molar excess.

With TGAGGACTTTCCAGGC, the IC50 was found to be 93 fold molar excess.

Sequence AGTTGAGGATTTCCCAGGC registered an IC50 of 54 fold molar excess.

With TGAGGACTTTCCAGGCTC, the IC50 was found to be 92 fold molar excess.

Sequence TTGAGGACTTTCCAGGC returned an IC50 of 87 fold molar excess.
